Bioassay records from PubChem.
CCHFV vOTU inh: CCHFV vOTU protease inhibitors, primary screen, biochemical, Pep-AMC substrate, fluorescence; Crimean-Congo hemorrhagic fever virus L polyprotein viral ovarian tumor (vOTU) protease …; inhibition, % at 11.5 µM; 370,000 compounds, 0.55% hits; AID 651958, 2012
Mtb FBA inh: Mtb FBA enzyme inhibitors, primary screen, biochemical, fluorescence, strain H37Rv; Fructose-bisphosphate aldolase (Mycobacterium tuberculosis (strain ATCC 25618 / H37Rv)), …; purified M. tuberculosis FBA, fluorescence read-out; inhibition, % at 1 µM; 360,000 compounds, 2.3% hits; in the data active = inhibition above about 27%
Target sequence (P9WQA3 whole entry, looked up): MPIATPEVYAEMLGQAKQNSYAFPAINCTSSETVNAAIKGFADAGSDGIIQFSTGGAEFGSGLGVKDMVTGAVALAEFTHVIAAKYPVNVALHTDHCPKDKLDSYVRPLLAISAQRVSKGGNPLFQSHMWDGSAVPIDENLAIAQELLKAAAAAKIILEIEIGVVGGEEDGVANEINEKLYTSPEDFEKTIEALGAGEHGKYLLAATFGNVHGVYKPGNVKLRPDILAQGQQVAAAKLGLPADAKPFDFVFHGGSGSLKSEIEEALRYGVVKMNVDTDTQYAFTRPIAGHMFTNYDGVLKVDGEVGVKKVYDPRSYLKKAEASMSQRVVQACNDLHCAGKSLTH
DUSP3 inh: VHR1 phosphatase inhibitors, primary screen, biochemical, absorbance, uHTS; Dual specificity protein phosphatase 3 (Homo sapiens), P51452; recombinant VHR phosphatase, pNPP absorbance; inhibition, % at 13.3 µM; 290,000 compounds, 0.52% hits; AID 1654, 2009; in the data active = inhibition above about 50%
Target sequence (P51452 whole entry, looked up): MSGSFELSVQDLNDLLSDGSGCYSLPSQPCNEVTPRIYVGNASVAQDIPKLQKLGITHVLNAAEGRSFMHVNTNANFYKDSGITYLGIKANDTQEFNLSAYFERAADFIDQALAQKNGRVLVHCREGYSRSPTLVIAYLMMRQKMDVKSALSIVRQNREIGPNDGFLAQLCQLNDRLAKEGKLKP
GDH-TPI counter: GDH-TPI coupling enzyme inhibitors, primary screen, artefact control for M. tuberculosis FBA inhibitor project, biochemical, absorbance, full deck. GDH-TPI coupled enzyme counterscreen, NADH absorbance. 360,000 compounds, 1.2% hits. inhibition, % at 4.8 µM. AID 588335, 2011
RecA intein inh: Mtb RecA intein splicing inhibitors, primary screen, biochemical, fluorescence, HTS; Protein RecA (Mycobacterium tuberculosis (strain ATCC 25618 / H37Rv)), P9WHJ3; 290,000 compounds, 0.75% hits; cell-free RecA intein splicing; AID 2221, 2009; inhibition, % (concentration not given with the values); in the data active = inhibition above about 30%
3CLpro inhibitor: SARS-CoV 3CLpro protease inhibitors, primary screen, biochemical, quenched FRET; Replicase polyprotein 1ab (Severe acute respiratory syndrome coronavirus), P0C6X7; recombinant SARS-CoV 3CLpro, quenched FRET peptide cleavage; inhibition, % at 6 µM; 290,000 compounds, 0.14% hits; AID 1706, 2009; in the data active = inhibition above about 12%
Large screens that a line does not name were inactive. The list is not random: actives were taken first. Their share in the collection is about 4.7%. Rule as the data show it, unless noted: active = inhibition above about 30%; inactive = the rest.

CC1(C)Cc2c(cnn2-c2ccc(F)cc2)C(NC(=O)c2ccc(=O)oc2)C1 (stereo unspecified)	GDH-TPI counter 40.6
O=c1oc2c(CN3CCOCC3)c(O)c(Cl)cc2c2c1CCCC2	Mtb FBA inh active
Cc1cc(NCCCn2ccnc2)n2c(nc3ccccc32)c1C#N	Mtb FBA inh 70
COc1ccc(C(=O)NCCCNC(=O)c2ccc(C)nc2)cc1	none
Cc1ccccc1S(=O)(=O)N(C)C[C@@H]1OCc2cn(nn2)CCCC(=O)N([C@@H](C)CO)C[C@H]1C	none (no result: Mtb FBA inh, DUSP3 inh, GDH-TPI counter, RecA intein inh, 3CLpro inhibitor)
O=C(O)CCn1c2ccccc2c2nc3ccccc3nc21	GDH-TPI counter 31
Cn1cc(Cl)c(C(=O)N/N=C/c2ccc3c4c(cccc24)CC3)n1	Mtb FBA inh 30, GDH-TPI counter 36 (no result: CCHFV vOTU inh)
CC(C)(C)N/N=C/c1cc(Cl)cc([N+](=O)[O-])c1O	none
O=c1[nH]cc(NCc2ccccc2)c(=O)[nH]1	none (no result: DUSP3 inh, RecA intein inh, 3CLpro inhibitor)
COc1ccc(OC)c(-c2nnc3n2N=C(c2ccc(OC)c(OC)c2)CS3)c1	GDH-TPI counter 34.5 (no result: DUSP3 inh, RecA intein inh, 3CLpro inhibitor)
Cc1c(OCC(=O)NC(Cc2ccc(Cl)cc2)C(=O)O)ccc2c1oc(=O)c1ccccc12 (stereo unspecified)	none
Cc1cccc(C(=O)N/N=C/c2ccccn2)c1	none
Brc1ccc(-n2cnc(-c3ccccc3)c2)cc1	DUSP3 inh 57
Cc1nc2ccccc2c2c1C(=O)N(C(C)C)C2=O	RecA intein inh 41.1
Cc1c(N=Cc2ccc(Cl)o2)c(=O)n(-c2ccccc2)n1C	none (no result: CCHFV vOTU inh)
COc1ccc(C(=O)N(CN2CCCC2=O)c2nccs2)cc1OC	GDH-TPI counter 46
CN(C(=O)COC(=O)c1cc([N+](=O)[O-])ccc1N1CCCC1)C1CCS(=O)(=O)C1 (stereo unspecified)	DUSP3 inh 51.2
CCc1nn(CC(=O)NCCCN2CCOCC2)c(=O)c2cc3c(OC)cccc3n12	Mtb FBA inh 112 (no result: DUSP3 inh, RecA intein inh, 3CLpro inhibitor)
Cc1ccc(C(=O)NC(=C(Cl)Cl)S(=O)(=O)c2ccc(C)cc2)cc1	none
Nc1nc(NCc2ccccc2)nc(NCc2ccccc2)c1[N+](=O)[O-]	none
CCCC(NS(=O)(=O)c1ccc(C)cc1)C(=O)O (stereo unspecified)	none
Cc1cc(C(=O)N/N=C/c2c(C)n(C)c3ccccc23)n[nH]1	GDH-TPI counter 57
CCCOc1ccc2cc(-c3ccccn3)c(=O)oc2c1	Mtb FBA inh active
O=C1C2C(CC3c4ccccc4CCN32)CN1c1ccccc1 (stereo unspecified)	none (no result: Mtb FBA inh, DUSP3 inh, GDH-TPI counter, RecA intein inh, 3CLpro inhibitor)
COc1ccc(S[C@]2(C(=O)N3CCN(c4ncccn4)CC3)CC(=O)N(P(=O)(OC)OC)[C@@H]2c2ccc(OC)cc2)cc1	none (no result: Mtb FBA inh, DUSP3 inh, GDH-TPI counter, RecA intein inh, 3CLpro inhibitor)
Cc1cc(=O)oc2cc(OCC(=O)NCC3CCCO3)ccc12 (stereo unspecified)	none
COc1ccc(-c2cn3ccccc3n2)cc1OC	Mtb FBA inh 158.6
CC1(C)CC(=O)c2sc(NS(C)(=O)=O)nc2C1	GDH-TPI counter 35
CC(C)(C)C(=O)Nc1ccc(/C=C/C(=O)c2ccco2)cc1	GDH-TPI counter 49
Cc1cc(OCc2nn[nH]n2)c2c(-c3ccccc3)cc(=O)oc2c1	none
C=CCNc1cccc2c1S(=O)(=O)N[C@@H](CC(C)C)CO2	none (no result: Mtb FBA inh, DUSP3 inh, GDH-TPI counter, RecA intein inh, 3CLpro inhibitor)
COCCNc1nc(Nc2ccc(C(=O)OC)cc2)c2sccc2n1	GDH-TPI counter 31 (no result: DUSP3 inh, RecA intein inh, 3CLpro inhibitor)
Nc1nc2nc(-c3ccc(Cl)cc3)cc(C(F)(F)F)n2n1	Mtb FBA inh active (no result: CCHFV vOTU inh)
Cc1ccc(C)c(N2CCN(C(=O)CCc3nc(-c4ccc(F)cc4)no3)CC2)c1	none (no result: DUSP3 inh, RecA intein inh, 3CLpro inhibitor)
CC1(C)N=C(SCC(=O)Nc2ccc(Cl)cc2Cl)C(c2ccccc2)=N1	RecA intein inh 32
COc1ccc(C(=O)C2CCCN(C(=O)c3ccnn3C)C2)cc1OC (stereo unspecified)	none
Cn1c(O)c(/C=N/c2ccccn2)c(=O)n(C)c1=O	GDH-TPI counter 33
COc1cc2cc(C(=O)Nc3ccc4c(c3)OCCO4)[nH]c2cc1OC	GDH-TPI counter 36
Cc1[nH]n(-c2ccccc2)c(=O)c1/C=N/N1CCOCC1	RecA intein inh 46
Cc1ccc(C(=O)O/N=C\c2ccc(N3CCCCC3)c([N+](=O)[O-])c2)cc1	GDH-TPI counter 40
COc1ccccc1-c1coc2c(CN3CCC(C)CC3)c(O)ccc2c1=O	Mtb FBA inh 148.8, DUSP3 inh 57.0
c1cc(-c2sc(-c3ccncc3)c(-c3ccncc3)c2-c2ccncc2)ccn1	DUSP3 inh 53
COc1ccc(-c2nnc(NC(=O)c3ccc(S(=O)(=O)N4CCCc5ccccc54)cc3)o2)cc1	GDH-TPI counter 36.7 (no result: CCHFV vOTU inh)
O=C(COC(=O)C1CCC(=O)N1)Nc1ccccc1Br (stereo unspecified)	GDH-TPI counter 32
Cc1nn(-c2ccccc2)c2sc(C(=O)NCCc3ccc(Cl)cc3)cc12	none (no result: Mtb FBA inh, DUSP3 inh, GDH-TPI counter, RecA intein inh, 3CLpro inhibitor)
COc1ccc2c(c1)c(C(=O)N/N=C/c1ccc(O)c(O)c1)c(C)n2C	GDH-TPI counter 44
CC(C)NC(=O)c1ccc(CSCc2ccccc2Cl)o1	DUSP3 inh 56.9
CN(C)c1nc2sc3c(c2c(=O)n1C)CC(C)(C)OC3	DUSP3 inh 60
COc1cccc(C2Nc3ccccc3NC3=C2C(=O)CC(C)(C)C3)c1OC (stereo unspecified)	GDH-TPI counter 34.8
Cc1cc(C(=O)N/N=C/c2c(C)[nH]n(-c3ccccc3)c2=O)n[nH]1	RecA intein inh 55
O=C(NCc1ccc2c(c1)OCO2)c1cccc(C(=O)NCc2ccc3c(c2)OCO3)c1	none
Cc1ccc(NCN2C(=O)c3ccccc3C2=O)c(C)n1	none (no result: Mtb FBA inh, DUSP3 inh, GDH-TPI counter, RecA intein inh, 3CLpro inhibitor)
Cc1noc(C)c1C(=O)Nc1nnc(-c2ccccc2)s1	GDH-TPI counter 35
CC1(C)CC(=O)C2=C(C1)Nc1ccccc1NC2c1ccc2c(c1)OCO2 (stereo unspecified)	GDH-TPI counter 41.0
Cc1ccc(NC(=S)C2=C(O)c3ccccc3N(C)S2(=O)=O)cc1	GDH-TPI counter 38
COC(=O)[C@@]12C[C@@H](CC(=O)N3CCOCC3)C(=O)N(Cc3ccc4c(c3)OCO4)C1=CCC(C)(C)C2	none (no result: Mtb FBA inh, DUSP3 inh, GDH-TPI counter, RecA intein inh, 3CLpro inhibitor)
COc1cc(Cn2c3ccc(NC(=O)NCc4ccc(F)cc4)cc3c(=O)n2C)ccc1F	Mtb FBA inh 145.7 (no result: DUSP3 inh, RecA intein inh, 3CLpro inhibitor)
N#Cc1nc(-c2cccs2)oc1NCc1ccc2c(c1)OCO2	Mtb FBA inh 112.3
COc1ccccc1NS(=O)(=O)c1ccc2c(c1)OCCO2	DUSP3 inh 58
Cc1cc(N2CCNC[C@H]2C)ccc1N1C[C@@H](C)O[C@@H](C)C1	none (no result: Mtb FBA inh, DUSP3 inh, GDH-TPI counter, RecA intein inh, 3CLpro inhibitor)
Nc1cc(Cl)ccc1C(=O)OCC(=O)NC1CCCCC1	none
CN(C)CCC(C(=O)c1ccccc1)c1cccnc1 (stereo unspecified)	none (no result: DUSP3 inh, RecA intein inh, 3CLpro inhibitor)
CN1CCN(C(=O)C2CCC(=O)N(Cc3cccc(C(F)(F)F)c3)C2)CC1 (stereo unspecified)	none
O=C(c1ccc(C(F)(F)F)cc1)n1ccc(-c2cccs2)n1	none
